# Reference: PMC8384837, “Expanding the binding specificity for RNA recognition by a PUF domain”
# Experiments:
# Assay in all cases: yeast three-hybrid, YBZ-1, SC-Leu-His + 0.5 mM 3-AT, 4 days
# Conditions in all cases: tags: N-Gal4 AD-HA kept; label: inside an RPR1-promoter hybrid RNA with tandem MS2 sites; ssRNA
# PUM1 PUF domain R1-SLR = PUM1 PUF domain R1-SLR (Homo sapiens, UniProt Q14671 828-1176, R864L;Q867R)
# Summary of the method: (§1)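 The interaction score is the log change in how often each variant appears, from input to selection. Frequencies came from PCR-amplified, Illumina-sequenced repeat regions of Pumilio-1 PUF domain libraries grown in strain YBZ-1 (LexA–MS2 coat fusion, HIS3 reporter) alongside matching RNA elements. Input plates were SC-Leu and selection plates were SC-Leu-His + 0.5 mM 3-AT, each for four days, and the log2 calculation used a pseudocount of 1 where a variant was absent.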
# PUM1 PUF domain R3-TRF = PUM1 PUF domain R3-TRF (Homo sapiens, UniProt Q14671 828-1176, C935T;Q939F)
# Summary of the method: as §1
# PUM1 PUF domain R3-GPT = PUM1 PUF domain R3-GPT (Homo sapiens, UniProt Q14671 828-1176, C935G;R936P;Q939T)
# Summary of the method: as §1
# PUM1 PUF domain R3-LWT = PUM1 PUF domain R3-LWT (Homo sapiens, UniProt Q14671 828-1176, C935L;R936W;Q939T)
# Summary of the method: as §1
# PUM1 PUF domain R3-EWE = PUM1 PUF domain R3-EWE (Homo sapiens, UniProt Q14671 828-1176, C935E;R936W;Q939E)
# Summary of the method: as §1
# PUM1 PUF domain R7-KRG = PUM1 PUF domain R7-KRG (Homo sapiens, UniProt Q14671 828-1176, S1079K;N1080R;E1083G)
# Summary of the method: as §1
# PUM1 PUF domain R7-TVG = PUM1 PUF domain R7-TVG (Homo sapiens, UniProt Q14671 828-1176, S1079T;N1080V;E1083G)
# Summary of the method: as §1
# PUM1 PUF domain R5-EFR = PUM1 PUF domain R5-EFR (Homo sapiens, UniProt Q14671 828-1176, C1007E;R1008F;Q1011R)
# Summary of the method: as §1
# PUM1 PUF domain R3-IYL = PUM1 PUF domain R3-IYL (Homo sapiens, UniProt Q14671 828-1176, C935I;R936Y;Q939L)
# Summary of the method: as §1
# PUM1 PUF domain R4-SML = PUM1 PUF domain R4-SML (Homo sapiens, UniProt Q14671 828-1176, N971S;H972M;Q975L)
# Summary of the method: as §1
sequence,measurement,setting,value
GGCUAGAACUAGUGGAUCCCCCGGCGCCCGGCGGCUCGAGCCCGGGUAAGUGUAAAUUGUCUGCAUGCCGCCGGGCGCCAUGCCUGCAGGUCGACUCUAGAAAACAUG,binding signal,PUM1 PUF domain R1-SLR,0.57 log2 enrichment (interaction score)
GGCUAGAACUAGUGGAUCCCCCGGCGCCCGGCGGCUCGAGCCCGGGUAAGUGUAAUUAGUCUGCAUGCCGCCGGGCGCCAUGCCUGCAGGUCGACUCUAGAAAACAUG,binding signal,PUM1 PUF domain R3-TRF,0.63 log2 enrichment (interaction score)
same,binding signal,PUM1 PUF domain R3-GPT,2.69 log2 enrichment (interaction score)
same,binding signal,PUM1 PUF domain R3-LWT,4.05 log2 enrichment (interaction score)
same,binding signal,PUM1 PUF domain R3-EWE,4.69 log2 enrichment (interaction score)
GGCUAGAACUAGUGGAUCCCCCGGCGCCCGGCGGCUCGAGCCCGGGUAAGUGUAAAUCGUCUGCAUGCCGCCGGGCGCCAUGCCUGCAGGUCGACUCUAGAAAACAUG,binding signal,PUM1 PUF domain R1-SLR,3.37 log2 enrichment (interaction score)
GGCUAGAACUAGUGGAUCCCCCGGCGCCCGGCGGCUCGAGCCCGGGUAAGUGUAAGUAGUCUGCAUGCCGCCGGGCGCCAUGCCUGCAGGUCGACUCUAGAAAACAUG,binding signal,PUM1 PUF domain R3-EWE,4.74 log2 enrichment (interaction score)
GGCUAGAACUAGUGGAUCCCCCGGCGCCCGGCGGCUCGAGCCCGGGUAAGUCUAAAUAGUCUGCAUGCCGCCGGGCGCCAUGCCUGCAGGUCGACUCUAGAAAACAUG,binding signal,PUM1 PUF domain R7-KRG,2.64 log2 enrichment (interaction score)
GGCUAGAACUAGUGGAUCCCCCGGCGCCCGGCGGCUCGAGCCCGGGUAAGUUUAAAUAGUCUGCAUGCCGCCGGGCGCCAUGCCUGCAGGUCGACUCUAGAAAACAUG,binding signal,PUM1 PUF domain R7-KRG,2.98 log2 enrichment (interaction score)
same,binding signal,PUM1 PUF domain R7-TVG,4.37 log2 enrichment (interaction score)
GGCUAGAACUAGUGGAUCCCCCGGCGCCCGGCGGCUCGAGCCCGGGUAAGUGUCAAUAGUCUGCAUGCCGCCGGGCGCCAUGCCUGCAGGUCGACUCUAGAAAACAUG,binding signal,PUM1 PUF domain R5-EFR,1.31 log2 enrichment (interaction score)
GGCUAGAACUAGUGGAUCCCCCGGCGCCCGGCGGCUCGAGCCCGGGUAAGUGUAAAUAGUCUGCAUGCCGCCGGGCGCCAUGCCUGCAGGUCGACUCUAGAAAACAUG,binding signal,PUM1 PUF domain R3-TRF,4.8 log2 enrichment (interaction score)
same,binding signal,PUM1 PUF domain R3-GPT,2.91 log2 enrichment (interaction score)
same,binding signal,PUM1 PUF domain R3-IYL,4.44 log2 enrichment (interaction score)
same,binding signal,PUM1 PUF domain R4-SML,3.12 log2 enrichment (interaction score)
same,binding signal,PUM1 PUF domain R5-EFR,3.42 log2 enrichment (interaction score)
same,binding signal,PUM1 PUF domain R3-LWT,3.77 log2 enrichment (interaction score)
